PubChem BioAssay AID2241 (Broad Institute, 2010)
Hit rate of the full screen: of about 21,000 compounds, about 110 (0.52%) were called active.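 Rule for the calls: active = most replicate scores above 10, or exactly half above 10 with mean activity above 10; inconclusive = mean activity below 10 while half the replicates exceed 10; inactive = most replicate scores below 10.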 The entries come from a sample that favours actives as a whole.

test: caspase activation in A1-primed MEFs – cell-based, CaspaseGlo luminescence, A1 inhibitor project, primary screen (AID 2241); conditions: MEF A1-2A-BIM cells, caspase-Glo luminescence, 3 h; stronger effect = higher value; percent of clofoctol signal, DMSO as zero; concentration not given here;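 note: effector caspase 3 and 7 activity cleaving a DEVD luciferin substrate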

Caspase activation, inactive:
COc1ccc(N/C(N)=N/c2nc(CSc3nc4ccccc4s3)cc(=O)[nH]2)cc1 -0.646%
COc1cc2c(cc1OC)C1CN3CCc4cc(OC)c(OC)cc4C3CN1CC2 (stereo not given) -0.199%
C=C1C(=O)O[C@@H]2[C@H]3C(CO)=CC(=O)C3=C(C)C[C@H](OC(=O)Cc3ccc(O)cc3)[C@@H]12 -0.373%
COc1cc(C2OC(c3ccc(O)c(OC)c3)C(C)(O)C2C)ccc1O (stereo not given) 0.0643%
Cc1nn(C)cc1C(=O)c1ccccc1 0.635%
Cc1ccc(NC(N)=O)cc1 -0.167%
C[C@@H]1CN([C@H](C)CO)C(=O)c2cc(N(C)C)ccc2O[C@@H]1CN(C)S(C)(=O)=O 1.19%
C[C@H]1CN([C@@H](C)CO)C(=O)c2cc(NS(=O)(=O)c3ccc(F)cc3)ccc2O[C@H]1CN(C)CC1CC1 1.58%
COc1cc(C2c3c(cc(OC)c(O)c3OC)CC(CO[C@@H]3O[C@H](CO)[C@@H](O)[C@H](O)[C@H]3O)C2CO)cc(OC)c1O (stereo not given in full) -0.412%
COc1ccc(-c2nn(C)c3ccccc23)cc1 -6.81%
Oc1c(Cl)cc(Cl)cc1C1Nc2cc(C(F)(F)F)ccc2-n2cccc21 (stereo not given) -0.566%
c1ccc(CSc2ccc(-c3ccncc3)nn2)cc1 0.0365%
O=C(CC(=O)c1ccccc1O)c1ccccc1 -2.59%
Fc1cc(F)cc(NC(=S)NCCN(C2CCCCC2)C2CCCC2)c1 -0.0874%
Cc1ccc(Nc2nc(C)cc(C)c2C(N)=O)cc1 0.407%
O=C(Sc1ccc(Oc2ccc(SC(=O)c3ccco3)cc2)cc1)c1ccco1 1.99%
CCC(=O)Nc1ccccc1C(=O)Nc1ccccc1 0.303%
C[C@H](CO)N1C[C@H](C)[C@H](CN(C)S(C)(=O)=O)Oc2ccc(NC(=O)CCCN(C)C)cc2C1=O 0.894%
CCCCn1c2ccccc2c2nc3ccccc3nc21 -1.06%
Cc1cccc(N2CCN(C(=O)CCn3c(=S)[nH]c4cc5c(cc4c3=O)OCO5)CC2)c1C -1.1%
S=C(Nc1cccc(Cl)c1)NC1CCSc2ccc(Cl)cc21 (stereo not given) 1.82%
CCOC(=O)c1c(C)n(O)c2ccc3nonc3c12 -0.716%
C[C@@H]1CN([C@H](C)CO)C(=O)c2cc(NC(=O)Nc3ccccc3)ccc2O[C@H]1CN(C)S(=O)(=O)c1ccc(F)cc1 -0.342%
COc1ccc(NC(=O)Nc2ccc3c(c2)C(=O)N([C@@H](C)CO)C[C@H](C)[C@@H](CN(C)C(=O)NC2CCCCC2)O3)cc1 -0.437%
O=c1c2ccccc2nc(SCc2ccc(F)cc2)n1-c1ccccc1 -0.926%
